Source: PubChem BioAssay (National Center for Advancing Translational Sciences (NCATS))
Compounds with a hit are over-represented: about 7.6% of the library has one in this group of screens.
BRCA1 expr act – qHTS Assay to Identify Small Molecule Activators of BRCA1 Expression; AID 624202, 2012; Potency, µM (top dose mostly 46.1 µM), inactives show at the top dose activation, usual class: activators; MCF7-BRCA1-FFLuc reporter, luminescence, 48 h; response scale: scaled: vehicle 0%, 10 µM genistein 100%; 380,000 compounds, 1.1% hits; also: potency is read from the fitted curve at half-maximal effect; nearly all actives have a fitted effect of over 80% in size
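MCF7-BRCA1-FFLuc cells, 2000/well in phenol-red-free MEM, attached 2 h then treated 48 h at 37 C. Luciferase luminescence read 15 min after reagent; normalized to genistein maximum activation (10microM) and DMSO, concentration-response fitted.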
p53 reactivator – qHTS assay for re-activators of p53 using a Luc reporter; H1299 p53-A138V BP100-luciferase reporter, luminescence, 24 h; Potency, µM (top dose mostly 92.2 µM), for inactives: at the top dose activity change, positive = activation, hits mostly activators; 320,000 compounds, 0.063% hits; AID 504706, 2011; also: potency is read from the fitted curve at half-maximal effect; % of control where 0% means no effect; nearly all actives have a fitted effect of over 45% in size
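H1299 (p53-null), stable ts p53-A138V + BP100-Luc; 1000 cells/well, Opti-MEM/10% FBS; cpd 4 pt, 1:5; 24 h, 37 deg C, 5% CO2; detection reagent 10 min RT; luminescence.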
Giardia kill – Small Molecules that selectively kill Giardia lamblia: qHTS | activity change, % at 7.66 µM, hits read low | 340,000 compounds, 0.15% hits | Giardia lamblia trophozoite viability; in the data active = activity change below about -80%; inconclusive = between about -30% and that limit;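 also: parasites exposed to compound for two days anaerobically before the ATP read; % is scaled to controls: 0 for no effect and ±100 for the full control effect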
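Killing of trophozoites was scored by loss of ATP luminescence after a 48 hrs anaerobic exposure to compounds at 37 deg C, using 100 cells per well.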
VP16 counter – VP16 counterscreen qHTS for inhibitors of ROR gamma transcriptional activity. Potency, µM (top dose mostly 53.6 µM), for the others: top-dose activity, negative = inhibition, actives largely listed as inhibitors. Drosophila S2 Gal4-VP16 UAS-luciferase, luminescence, 20 h. 310,000 compounds, 3.5% hits;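 also: Gal4-VP16 expression switched on by copper sulfate through the metallothionein promoter; potency is read from the fitted curve at half-maximal effect; % is scaled to controls: 0 for no effect and ±100 for the full control effect; nearly all actives have a fitted effect of over 50% in size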
ELG1 repair inh – qHTS screen for small molecules that inhibit ELG1-dependent DNA repair in human embryonic kidney (HEK293T) cells expressing luciferase-tagged ELG1; 330,000 compounds, 2.3% hits; Potency, µM (highest dose often 46.1 µM), for the others: at the top dose activity change, negative = inhibition, usual class: inhibitors; AID 504467, 2011; HEK293T ELG1-luciferase reporter, luminescence, 16 h; DNA damage induced by 5-fluorouridine; also: potency is read from the fitted curve at half-maximal effect; % is scaled to controls: 0 for no effect and ±100 for the full control effect; nearly all actives have a fitted effect of over 55% in size
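HEK293T cells expressing luciferase-tagged ELG1 (2,000/well) received 5-Fluorouridine plus compound or DMSO for 16 hr at 37 °C. Luciferase was read by ONE-Glo luminescence after 30 min at room temperature.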
RORg inh – qHTS for inhibitors of ROR gamma transcriptional activity. Nuclear receptor ROR-gamma (Mus musculus), P51450. Drosophila S2 Gal4-RORgamma UAS-luciferase reporter, 20 h. Potency, µM (titrated, usually from 53.6 µM), for the others: at the highest dose activity change, negative = inhibition, hits mostly inhibitors. 310,000 compounds, 5.4% hits; also: potency is read from the fitted curve at half-maximal effect; % is scaled to controls: 0 for no effect and ±100 for the full control effect; nearly all actives have a fitted effect of over 60% in size
Target sequence (P51450 whole entry, looked up, the tested form may be a part): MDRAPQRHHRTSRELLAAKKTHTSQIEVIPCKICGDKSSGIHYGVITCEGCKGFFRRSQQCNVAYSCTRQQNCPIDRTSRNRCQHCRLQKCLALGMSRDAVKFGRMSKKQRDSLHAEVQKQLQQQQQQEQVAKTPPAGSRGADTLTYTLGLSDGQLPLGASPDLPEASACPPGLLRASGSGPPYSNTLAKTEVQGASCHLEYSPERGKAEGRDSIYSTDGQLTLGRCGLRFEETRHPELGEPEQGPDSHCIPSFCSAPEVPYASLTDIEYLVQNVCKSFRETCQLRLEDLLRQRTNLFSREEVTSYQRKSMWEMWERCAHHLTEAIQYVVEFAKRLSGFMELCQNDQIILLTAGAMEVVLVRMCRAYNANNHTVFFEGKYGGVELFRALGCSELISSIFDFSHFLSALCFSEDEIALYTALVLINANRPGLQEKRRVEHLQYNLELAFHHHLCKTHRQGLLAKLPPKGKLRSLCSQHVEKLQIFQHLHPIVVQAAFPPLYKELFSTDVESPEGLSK
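Stable Schneider cell line, Gal4 DNA-binding domain fused to ROR gamma, UAS-luciferase. Cmpd 1 hr RT → CuSO4 700 uM final → 20 hr RT → luciferase reagent 10 min → luminescence.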
* = called active by the depositor; u = inconclusive; x = not tested or not shown; [ ] = dose if it differs, or a comment. Unless noted, calls follow the shape of the dose curve; as a rule, active = well fitted curve in the direction sought with a large enough effect; inconclusive = small, poorly fitted or top-dose-only effect, or another doubt; inactive = no such curve, though single readings can be large; an effect the other way counts as inactive or inconclusive.

SMILES	BRCA1 expr act	p53 reactivator	Giardia kill	VP16 counter	ELG1 repair inh	RORg inh
CCOC(=O)C(C(=O)Nc1ccccn1)C1CCCCC1 (centres undefined)	14.9%	-1.5%	2.0	-9.9%	2.6%	-34.1%
CN(C)C(=O)CSc1cccc2cccnc12	-42.9%	-8.1%	-5.0	u	u	10µM*
Cc1nn(-c2ccccc2)c(Cl)c1/C=N/NS(=O)(=O)c1ccc(Br)cc1	0.8%	0.8%	-6.4	-4.4%	4.5%	2.2%
O=c1c([N+](=O)[O-])c(N2CCCC2)c2ccccc2n1-c1ccccc1	4.1%	-3.5%	8.3	-10.6%	7.2%	2.0%
Cc1cc(C)n(C(=O)Cn2nc([N+](=O)[O-])cc2C)n1	-3.5%	-9.8%	-14.7	-5.3%	10.4%	u
C/C(=N\NC(=O)COc1ccccc1)c1ccc(O)cc1	41.3%	7.7%	10.7	-21.0%	u	-0.9%
Cc1ccccc1C(=O)NC(=S)N(C)CCc1ccccn1	1.7%	7.6%	2.0	u	24.5%	7.08µM*
Cc1ccc(C)c(-c2csc(NC(=O)c3cnccn3)n2)c1	-20.7%	1.2%	16.7	1.26µM*	u	0.501µM*
S=C(NCCc1ccccn1)Nc1ccc(Cl)cc1Cl	u	-5.5%	0.2	u	-2.9%	5.01µM*
CCOc1ccc(N(CC(=O)Nc2cccc(Br)c2)S(C)(=O)=O)cc1	36.5%	-42.0%	13.3	-8.0%	-4.2%	u
Cc1ccc(S(=O)(=O)CC2CSc3nc4ccccc4n32)cc1 (centres undefined)	-34.2%	-4.6%	-8.9	1.12µM*	-9.3%	u
CCc1ccc(/C=C\C(=O)N2CCCC2)cc1	u	x	27.1	x	x	x
C/C(=N\NC(=O)c1ccccc1)c1c(C)[nH]n(-c2ccccc2)c1=O	-0.9%	-3.7%	7.4	1.26µM*	u	0.891µM*
O=C(c1ccccc1[N+](=O)[O-])N1N=C(c2ccccc2)CC1(O)C(F)(F)F (centres undefined)	-5.9%	-52.8%	10.3	-21.5%	-8.6%	u
CC(C)(C)c1cc(C(c2cccnc2)N2CCN(CCO)CC2)cc(C(C)(C)C)c1O (centres undefined)	-105.7%	-10.4%	20.1	17.8µM*	-1.9%	12.6µM*
O=C1CN(C(=O)/C=C/c2ccc(Cl)cc2)c2ccccc2N1	-0.3%	-1.2%	2.5	3.3%	-4.8%	-1.8%
N#CC1=C(N)Oc2c(ccc3cccnc23)C1c1ccccc1 (centres undefined)	-44.9%	2.7%	5.9	-3.9%	13µM*	-25.1%
CCCN1CCN(CCCNC(=S)Nc2ccc(F)cc2)CC1	-19.7%	-2.4%	19.6	-6.9%	u	u
CN1CCN(C(=S)c2cn(Cc3ccc(Br)cc3)c3ccccc23)CC1	-9.7%	-3.4%	-15.9	-7.7%	-23.2%	25.1µM*
Cc1ccc(NC(=S)NCc2cccs2)c(C)c1	3.9%	6.0%	7.7	5.62µM*	-3.7%	2.24µM*
CC(NC(=O)CSC1=NCCS1)c1ccccc1 (centres undefined)	-20.7%	u	-4.5	-4.5%	15.6%	5.01µM*
Cc1ccc(-c2noc(=O)n2CC(=O)c2ccc(Cl)cc2)cc1	3.9%	5.7%	-6.2	11.8%	u	30.8%
O=C(COc1ccccc1)Nc1nnc(-c2ccccc2)o1	-7.0%	3.5%	-24.3	10µM*	12.6%	10µM*
COc1ccc(-n2c(CNC(=O)COc3ccc(Cl)cc3)n[nH]c2=S)cc1	0.0%	1.5%	-2.6	16.3%	-4.2%	-40.9%
O=C(c1cc(COc2ccc(F)cc2Cl)on1)N1CCCCCC1	u	15.5%	13.6	-3.4%	u	37.1%
SMILES	BRCA1 expr act	p53 reactivator	Giardia kill	VP16 counter	ELG1 repair inh	RORg inh
Cc1ccc(Nc2nc(N)nc(CN3CCN(c4ccccc4F)CC3)n2)cc1	-42.4%	-12.0%	-23.0	-3.8%	u	11.2µM*
CCCNC(=O)c1nnsc1S(=O)c1ccc(Cl)cc1 (centres undefined)	-24.4%	-18.9%	-1.4	3.98µM*	26.1%	1.12µM*
CCc1nnc2n1N=C(c1ccc([N+](=O)[O-])cc1)CS2	-14.3%	-1.8%	-8.4	11.0%	-12.4%	-5.9%
Oc1ccc(C2=NNC(=NCc3ccc4c(c3)OCO4)SC2)c(O)c1	-46.3%	u	-4.6	u	u	1.58µM*
Cc1ccc2oc(C(=O)N(C)Cc3ccon3)c(C)c2c1	8.91µM*	20.8%	-23.1	-13.4%	u	13.5%
CCc1ccc(S(=O)(=O)Nc2nnc(N)s2)cc1	-3.9%	x	4.7	-3.2%	5.7%	-9.7%
Cc1ccc(NC(=O)c2cnccn2)cc1C	7.94µM*	14.2%	4.4	-6.6%	u	7.4%
CCn1nc(C(=O)NNC(=O)c2ccccc2OCc2c(C)noc2C)c2ccccc2c1=O	9.3%	-7.2%	18.2	x	u	x
CCCCNC(=S)Nc1ccc(OC)nc1	39.1%	22.9%	-8.8	-2.1%	1.8%	10µM*
O=C1CCC[C@@H]2C[C@@]3(C[C@@H]4CCN1[C@H]24)Nc1cc(Cl)ccc1NC3=NCc1ccccc1	3.6%	x	12.7	x	x	x
Cc1ccc(C(=O)OCC(=O)NCc2ccccc2)cc1S(=O)(=O)N1CCCCC1	-25.4%	-10.9%	-11.2	x	-21.5%	x
COc1ccc(NC(=O)c2ccc(Br)o2)cc1	u	u	-4.4	-4.8%	u	-20.0%
Cc1cc(/C=C2\SC(=S)NC2=O)c(C)n1-c1ccc(O)cc1	2.24µM*	u	-18.5	-21.1%	u	20.7%
CCNC(=S)Nc1ccc(Cl)cc1	19.1%	-4.6%	9.6	-83.0%	10.1%	8.91µM*
O=C(CN1CCN(C(C(=O)Nc2cc(C(F)(F)F)ccc2Cl)c2ccccc2)CC1)NC1CC1 (centres undefined)	-42.6%	x	19.3	x	x	x
Cc1cc(C)cc(NC(=S)N2CCC(C(=O)c3ccc(F)cc3)CC2)c1	16.1%	x	1.6	x	x	x
COc1cccc(-c2cncnc2NCc2ccccc2OC)c1	x	x	x	-8.8%	x	-8.1%
